# From PubChem BioAssay
# In the library only some 1.6% were active in any assay of this set; here they are far more common.
# KCNQ2 pot: potentiators of rat KCNQ2 potassium channel. AID 2239. O88943. hit rate 0.54% among 310,000. CHO-K1 KCNQ2, FluxOR thallium flux fluorescence; active compounds read high. B-score at 10 µM;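 active = fluorescence ratio B-score at least 3 SD of library B-scores, with initial fluorescence B-score within 3 of them, cut at about 5.3 in these data; same plate scores as AID 2156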;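 also: B-score of peak minus minimum over baseline fluorescence ratio after K+ and Tl+ stimulus; positive B-score means potentiation of KCNQ2 with more thallium influx and brighter signal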
# KCNQ2 block: KCNQ2 (rat) channel inhibition; O88943; CHO-K1 KCNQ2, FluxOR thallium flux, 20 min; active compounds read low; B-score at 10 µM; hit rate 1.1% among 310,000; AID 2156;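 active = fluorescence ratio B-score at most minus 3 library SDs, with starting brightness B-score within 2 library SDs, cut at about -5.5 in these data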
# * = called active by the depositor; i = inactive; nt = no result given.
SMILES,KCNQ2 pot,KCNQ2 block
CCN(c1ccccc1)S(=O)(=O)c1cc(C(=O)Nc2ccc(Br)cc2)ccc1F,-6.2,-6.2*
CC(NC(=O)c1cc(S(=O)(=O)N(C)C)ccc1Cl)c1ccc(-n2ccnc2)cc1 (stereo not drawn),1.58,i
Cc1ccc(CN2CCc3c(OCC(=O)Nc4cccc(C)c4C)cccc3C2=O)cc1,-7.17,-7.17*
CCc1nn(CC(=O)Nc2ccc(Br)c(C)c2)c(=N)s1,3.39,i
O=C(NCCc1c[nH]c2ccccc12)c1cnccn1,1.1,i
Cc1cc(C(=O)Nc2cccc3ccccc23)c(C)o1,1.67,i
O=[N+]([O-])c1cccnc1S(=O)(=O)c1ccccc1,nt,i
COc1ccc(C(=O)COC(=O)CCN=C2NS(=O)(=O)c3ccccc32)c(OC)c1,nt,i
Cc1ccc(C(=O)N(CCc2ccccc2)Cc2ccccc2)cc1S(=O)(=O)N1CCCCC1,-8.06,-8.06*
CCNc1ccc(Br)cc(C(=O)/C=C/c2ccc(Cl)cc2Cl)c1=O,-5.82,-5.82*
S=C(NCCCN1CCOCC1)N1CCN(c2nc(-c3ccc(Cl)cc3)cs2)CC1,nt,i
CC(C)(C)n1nnnc1C(c1ccc(C(F)(F)F)cc1)N(Cc1ccc(F)cc1)Cc1ccco1 (stereo not drawn),-6.54,-6.54*
CC(C)c1nnc(NC(=O)C2CCN(C(=O)Nc3ccc(Cl)cc3)CC2)s1,0.69,i
Cc1ccc(OCC(=O)N(Cc2ccccc2)c2c(N)n(Cc3ccccc3)c(=O)[nH]c2=O)c(C)c1,0.08,i
CCC(c1nnnn1C(C)(C)C)N(Cc1cccs1)Cc1cc2cc(C)c(C)cc2n2nnnc12 (stereo not drawn),-5.9,-5.9*
O=C(NC(C(=O)N/N=C/c1ccccn1)c1n[nH]c(=O)c2ccccc12)c1ccccc1 (stereo not drawn),nt,i
O=C(Nc1cccc(S(=O)(=O)N2CCCCCC2)c1)C1CCN(C(=O)c2ccc(Cl)cc2)CC1,0.97,i
COc1ccc(N=Cc2cccc(C)c2O)cc1Cl,0.04,i
N/C(Cc1ccc([N+](=O)[O-])cc1)=N\OC(=O)CC1CCCCC1,8*,i
Cc1cccc(C)c1Nc1ncnc2ccccc12,0.93,i
COc1ccc(S(=O)(=O)N2CCC(C(=O)N(CC(C)C)C3CCS(=O)(=O)C3)CC2)cc1OC (stereo not drawn),0.12,i
CC(C)(C)c1ccc(OCCN2CCCC2)cc1,nt,i
CCC1CCCCN1C(=S)NC(=O)c1ccc([N+](=O)[O-])cc1 (stereo not drawn),7.84*,i
COc1ccccc1NC(=O)C1=C(C)NC(=O)NC1c1cccs1 (stereo not drawn),2.26,i
CC(C)Oc1cc(C(=O)NC2CCCCC2)c2ccccc2n1,-6.03,-6.03*
SMILES,KCNQ2 pot,KCNQ2 block
COCCN1CCN(Cc2nc(Cc3ccc(OC)c(OC)c3)no2)CC1,1.32,i
CCCCNC(=O)[C@@H]1CC=C[C@@H]2CCN(C3CC3)C(=O)[C@@H]21,nt,i
NC(=O)C1CCN(C2=C(Cl)C(=O)c3ccccc3C2=O)CC1,-12.2,-12.2*
CC(C)(C)c1nnc(NS(=O)(=O)c2cc(Cl)ccc2Cl)s1,1.86,i
CCC(C)NC(=O)C1CCN(S(=O)(=O)c2ccc(Br)s2)CC1 (stereo not drawn),0.77,i
CN(CC1CCCN(CCc2cccc(C(F)(F)F)c2)C1)C(=O)c1cc2ccccc2o1 (stereo not drawn),-6.97,-6.97*
C=C(C)c1cccc(C(C)(C)NC(=O)Nc2ccccc2OCC)c1,8.73*,i
Cc1nc2nc(C)c(NS(=O)(=O)c3ccc(C4CCCCC4)cc3)c(=O)n2[nH]1,0.76,i
CCCOC(=O)Cn1cnc2scc(-c3ccc(OC)cc3)c2c1=O,1.38,i
CCN(CC)C(=S)NC(=O)c1ccc(Cl)cc1Cl,4.17,i
O=C(O)Cn1c(=O)c2c3c(sc2n(Cc2ccccc2F)c1=O)CCCC3,-6.25,-6.25*
CCOc1ccc(C(C)=O)cc1CSC(=N)N,0.92,i
CN(C)C(=O)c1c2c(nc3ccccc13)-c1ccccc1CC2,-6.14,-6.14*
CC(C)c1ccc(COc2ccc(C(=O)N3CCOCC3)cc2)cc1,nt,i
CC(=O)Nc1ccc(S(=O)(=O)NCC(=O)OC(C)c2ccccc2Cl)cc1 (stereo not drawn),nt,i
Cc1ccc(C(=O)CSc2cc(C)nc(SCC(=O)c3ccccc3)n2)cc1,nt,i
